Experimental data: PubChem BioAssay AID1979 (Broad Institute, 2009)
About 1,700 (0.57%) of roughly 300,000 compounds were called active. Another 2% or so got no clear call; they are omitted.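 The calls were made as follows: active = growth inhibition above about 58% in most replicates (limit read from the data, passing the limit was not always enough); inconclusive = exactly half the replicates above a set limit; inactive = most replicates below a set limit.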 Only a selection was taken, and actives are over-represented in it overall.

assay: Candida growth reduction under fluconazole – CaCi-2 strain, Alamar Blue fluorescence, primary screen (AID 1979);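 also: all wells also contain fluconazole at 8 µg/ml as a sub-toxic cotreatment; 0% = median of DMSO wells and 100% = median of geldanamycin control wells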; settings: C. albicans CaCi-2 (fluconazole-resistant clinical isolate) + fluconazole, 48 h, stronger effect = higher value, concentration not given here

Growth inhibition, active:
Oc1c(Cl)cc(Cl)c(Cl)c1Cc1c(O)c(Cl)cc(Cl)c1Cl 110%
CC1(C)CC(N2CCN(C(c3ccccc3)c3ccccc3)CC2)=CC(=[N+]2CCCCC2)C1 95.7%
COc1ccc(C(=O)C2CCCN(Cc3cccn3-c3ccccn3)C2)c(C)c1 (centres undefined) 110%
COc1cccc(/C=N/Nc2cc(C)nc(-c3ccccc3O)n2)c1O 112%
Cc1c(CCOC(=O)CC23CC4CC(CC(C)(C4)C2)C3)sc[n+]1Cc1ccc([N+](=O)[O-])cc1 93%
Cc1cccc(NC(=O)CSC(N)=O)c1C 91.9%
COc1cccc(C(=O)NNC(=O)c2ccccc2Br)c1 110%
S=c1[nH]nc(-c2cccs2)n1/N=C/c1cccs1 78.7%
CCc1nnc(NC(=O)CSc2nc(SC)ns2)s1 81.2%
Cc1ccc(C)c(NC(=S)NNC(=O)c2csc(C)c2)c1 82.7%
C/[N+]([O-])=C\c1ccc([N+](=O)[O-])o1 110%
Cc1cccc(C2c3[nH]c4ccccc4c3CCN2C(=O)c2cc(-c3cccn3C)n[nH]2)n1 (centres undefined) 79.7%
COc1ccc(C(=O)NNC(=S)NC(=O)c2ccccc2)cc1 96.8%
Cc1nnc(N/N=C/c2ccccn2)[nH]c1=O 102%
Cc1ccc(-c2nnn(CC(=O)N(Cc3ccco3)C(C(=O)NC(C)(C)C)c3ccncc3)n2)o1 (centres undefined) 115%
COc1cc(/C=C(\C#N)c2nc3ccccc3[nH]2)ccc1O 76.5%
Cc1ccc(/C=N/NC(=O)C2=NNC(c3ccccc3)(c3ccccc3)C2)c(O)c1 102%
Oc1c(CN2CCN(c3ccc(F)cc3)CC2)cc(Cl)c2cccnc12 112%
CC[n+]1cc(C)ccc1/C=C/c1ccc(N(C)C)cc1 79.2%

Growth inhibition, inactive:
NC1=NC(c2ccc([N+](=O)[O-])cc2)N(c2ccc(F)cc2)C(N)=N1 (centres undefined) -2.27%
CCOc1cc(C(=O)Nc2ccc(S(=O)(=O)Nc3cnc4ccccc4n3)cc2)cc(OCC)c1OCC 19.7%
Nc1c(C(=O)Nc2ccc3c(c2)OCCO3)nnn1Cc1ccccc1 9.7%
Cc1ccn2c(=O)c(NC(=O)c3cccc4ccccc34)c(C)nc2c1 1.1%
Cc1c(CCO)sc[n+]1CC(=O)OC12CC3CC(CC(C3)C1)C2 -19.8%
O=C(OCCN1C(=O)c2ccccc2C1=O)Oc1ccccc1 4.11%
Cc1cccnc1NC(=O)c1cccc(S(=O)(=O)N2CCN(c3ccc(F)cc3)CC2)c1 -15.4%
O=C(N/N=C/c1ccccn1)c1cccnc1 6.91%
CCOc1ccc(NC(=O)NNC(=O)c2ccc(Cl)cc2Cl)cc1 0.808%
CN(C)c1nc(NN)nc(Nc2ccc(F)cc2)n1 3.13%
COCCNC(=O)C1CCN(S(=O)(=O)c2ccc3c(c2)OCCO3)CC1 0.395%
CCOC(=O)N1CCN(C(=O)c2ccc(S(=O)(=O)Nc3cccc(C(F)(F)F)c3)cc2)CC1 -2.84%
COc1ccc(-n2nnnc2-c2nc3ccccc3s2)cc1 -12.1%
CCOC(=O)N1CCN(C(c2cccnc2)c2ccc3cccnc3c2O)CC1 (centres undefined) -9.67%
Cc1cccc(C(=O)N2CCc3c([nH]c4ccccc34)C2CC(C)C)n1 (centres undefined) 12.9%
CCc1ccccc1NC(=O)c1cc(-c2ccc3c(c2)OCO3)on1 -0.103%
OCCCNc1nc(-c2ccccc2)c2cc(Cl)ccc2n1 14.2%
O=C1CCCN1C(=O)COc1ccc([N+](=O)[O-])cc1 4.3%
Cc1ccn2c(=O)nc(SCC(=O)NCc3ccc4c(c3)OCO4)nc2c1 1.59%
O=C(COc1ccc2c3c(c(=O)oc2c1)CCC3)NC1CCCCC1 13.6%
O=C(N/N=C/c1ccc2c(c1)OCO2)c1ccc(Cn2cc([N+](=O)[O-])cn2)o1 -1.68%
Cc1nnc(N/N=C/C2CC=CCC2)[nH]c1=O (centres undefined) -10.8%
CCOC(=O)c1c(NC(=O)CN2C(=O)NC3(CCC(C)CC3)C2=O)sc(C)c1CC (centres undefined) -6.28%
Cc1ccc(SCc2c(C(=O)N/N=C/c3cccnc3)nnn2-c2nonc2N)cc1 19.8%
Cc1ccc(-c2nnn(CC(=O)N(CCO)C(C(=O)NC(C)(C)C)c3ccncc3)n2)cc1 (centres undefined) -7.13%
O=C(O)C(c1ccccc1)N1C(=O)/C(=C\c2ccc(-c3cccc(Cl)c3)o2)SC1=S (centres undefined) 37.9%
O=C(NNC(=S)NCc1ccco1)C(c1ccccc1)c1ccccc1 15.6%
Cc1cc(C(=O)OC(C)C(=O)NC2CCCCC2C)c(C)o1 (centres undefined) -4.31%
CCN(CC(=O)Nc1cccc(S(=O)(=O)N2CCCCC2)c1)Cc1ccccc1 -0.00245%
COc1cnn(-c2ccc([N+](=O)[O-])cc2)c(=O)c1Cl -11.1%
CCOc1ccc(NC(=O)c2ccc(NC(=O)CN3C(=O)C(=O)N(CC(C)C)C3=O)cc2)cc1 -2.68%
CC12CCC(C(=O)N(c3cccc(Cl)c3)C1=O)C2(C)C (centres undefined) -3.94%
COc1ccc(C)cc1Nc1nc(-c2c(C)[nH]c3ccccc23)cs1 0.619%
CC(C)NC(=S)N1CCN(C(c2ccccc2)c2ccccc2)CC1 11.5%
O=C(COC(=O)c1cccs1)Nc1ccccc1Cl 7.55%
Cc1noc(C)c1COc1ccccc1C(=O)N(C)CC(=O)Nc1cccc(F)c1 3.18%
Cc1ccc(C)c(NC(=O)COC(=O)Cn2c(C)csc2=O)c1 -4.71%
CCOc1ccc(S(=O)(=O)NCCC(=O)NCC(C)(C)N2CCOCC2)cc1 -1.97%
Nc1nonc1-n1nnc(C(=O)N/N=C/c2ccccc2O)c1CN1CCCC1 -25.8%
COc1ccccc1C(=O)COC(=O)CSCC(=O)Nc1cc(C)on1 0.143%
Oc1ccc(/C=N/Nc2ccc(C(F)(F)F)cn2)cc1O -7.01%
O=C(O)c1ccc(S(=O)(=O)N2CCC(Cc3ccccc3)CC2)cc1 -2.12%
CC(C)C(=O)N1CC(=O)Nc2ccc(F)cc2C1c1ccc(F)cc1 (centres undefined) -3.91%
Cc1ccc(S(=O)(=O)NC(C)C(=O)NCc2ccc(Cl)cc2)cc1 (centres undefined) -3.28%
COc1ccc2cc(S(=O)(=O)Nc3ccccn3)ccc2c1 -0.283%
O=C(CCCO)N/N=C/c1cc(Br)ccc1O -31.2%
O=C(NCCC1CCCCN1S(=O)(=O)c1cccs1)C(=O)Nc1ccc(F)cc1F (centres undefined) 7.39%
Cc1ccc(C(=O)NNC(=O)C(C)Oc2ccc3ccccc3c2)o1 (centres undefined) -0.807%
COc1ccccc1-n1ccnc(SCC(=O)NC2CCCCC2)c1=O -2.58%
Oc1ccc2ccccc2c1N=Nc1nccs1 0.433%
CC1CN(C(=O)COC(=O)c2cccc(NS(=O)(=O)c3ccccc3)c2)CC(C)O1 (centres undefined) 5.4%
Cc1cccnc1NC(=O)Cn1c(=O)oc2ccccc21 -0.441%
CC(=O)Nc1ccc(NC(=O)CSc2nnnn2C2CCCCC2)cc1 -2.4%
N[C@@H](Cc1ccccc1)C(=O)N1CCC(C(=O)NCC(=O)Nc2ccc(F)cc2)CC1 -10.4%
CC(NS(=O)(=O)c1ccc(Br)cc1)C(=O)NCC1CCCO1 (centres undefined) -9.65%
O=C(NCCN1CCOCC1)Nc1cccc(Cl)c1 10.7%
CCOc1ccc(NC(=O)COc2ccc(C(=O)N3CCC(C(N)=O)CC3)cc2OC)cc1 -4.97%
CC(=O)c1nn(-c2ccc(C)cc2)cc1C(=O)c1cccc(Br)c1 -5.17%
NNC(=O)C1CCCn2c1nc1sc3c(c1c2=O)CCCC3 (centres undefined) 2.28%
COc1ccc(C2=NN(C(C)=O)C(c3ccccc3)C2)cc1 (centres undefined) -6.81%
Cc1nnc(N/N=C/c2cccs2)[nH]c1=O -0.996%
CCc1ccc(S(=O)(=O)N/N=C\c2ccc([N+](=O)[O-])o2)cc1 13.3%
O=C(CCCCO)c1ccc(O)c(Cl)c1 -0.4%
O=C(CN(C(=O)c1csnn1)c1cccc(Cl)c1)NC1CCCC1 9.33%
COc1ccc(S(=O)(=O)NCc2cccnc2)cc1NC(=O)c1ccc(C)cc1 -3.27%
Cc1ccc(N=C2SCCCN2C(=O)c2cccc(N3C(=O)CCC3=O)c2)cc1Cl -7.25%
COc1ccccc1NC(=O)COC(=O)c1ccccc1SCC(=O)N1CCCC1 4.29%
O=C(Nc1ccccc1Cl)Nn1cnnc1 16.1%
CCCN1CCn2c3c(c4cc(Br)ccc42)CCCC31 (centres undefined) -13.4%
CC(=O)N1CCN(C(=O)c2cc(-c3ccc(Cl)s3)nc3ccccc23)CC1 11.4%
CC1COc2ccccc2N1C(=O)c1ccc(F)cc1 (centres undefined) -3.04%
CCN(CC(=O)Nc1cc(Cl)ccc1C)C(=O)CSCc1ccc(C)cc1 -5.77%
Cc1cccc(N(C(=O)Cn2nnc(-c3ccc(C)o3)n2)C(C(=O)NC2CCCC2)c2ccncc2)c1 (centres undefined) 9.19%
CCC1(c2ccccc2)NC(=O)N(CC(=O)Nc2ccccc2C(=O)NC2CCCC2)C1=O (centres undefined) 2.41%
CC(C)Oc1ccc(CCC(=O)NNC(=S)NCc2ccccc2)cc1 1.53%
